The record followed here is the supplement of paper PMC6124720.

The structures appear in SMILES notation. Structures can show the parent of a compound that is named as a salt.
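Further: biolog Phenotype Microarray plates PM21–25, OD595 followed daily over 11 days, growth curves converted to index, mean of two independent experiments.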

The test deals with Pseudogymnoascus destructans 20631-21. Kind of test: growth activity index (DuctApe, 0 = no growth, 9 = maximal growth) (index 0-9); higher = more fungal growth (less inhibition), active = 0 or less; extreme values may be limits of the assay. The settings on record: concentration level (1-4, increasing; Biolog proprietary): 4; temperature: 13 °C; YPD.
On to `NCC(=O)NO` [Glycine hydroxamate] (Biolog plate: PM22), for which the growth activity index was 0 (active).

Regarding `O=NO` [Sodium Nitrite] (Biolog plate: PM23), the growth activity index was 1.33 (inactive).

As for `O=C(O)/C=C/c1ccccc1` [Cinnamic acid] (Biolog plate: PM25), the growth activity index was 5 (inactive). Take `O=C(O)CC(O)C(=O)O` (configuration not stated) [Malic acid] (Biolog plate: PM25): the growth activity index was 1.33 (inactive). For `CN(C)[C@@H]1C(O)=C(C(N)=O)C(=O)[C@@]2(O)C(O)=C3C(=O)c4c(O)ccc(Cl)c4[C@@](C)(O)[C@H]3C[C@@H]12` [Chlortetracycline] (Biolog plate: PM24) the value was 7 (inactive). `CC(=O)OCC1=C(C(=O)O)N2C(=O)[C@@H](NC(=O)Cc3cccs3)[C@H]2SC1` [Cephalotin] (Biolog plate: PM22): the growth activity index is 1 (inactive). Then `NC(CO)C(=O)NO` (racemic) [DL-Serine hydroxamate] (Biolog plate: PM22), with 0 (active); and `NC[C@H]1O[C@H](O[C@H]2[C@H](O)[C@@H](O[C@H]3O[C@H](CO)[C@@H](O)[C@H](N)[C@H]3O)[C@H](N)C[C@@H]2N)[C@H](N)C[C@@H]1O` [Tobramycin] (Biolog plate: PM25), with 1 (inactive).

Take `NCC(=O)O` [Glycine hydrochloride] (Biolog plate: PM23): the growth activity index is 2 (inactive). Take `C[C@H]1c2cccc(O)c2C(=O)C2=C(O)[C@]3(O)C(=O)C(C(N)=O)=C(O)[C@@H](N(C)C)[C@@H]3[C@@H](O)[C@@H]21` [Doxycycline] (Biolog plate: PM23): the growth activity index is 6 (inactive). Then `O=c1[nH]cc(F)c(=O)[nH]1` [5-Fluorouracil] (Biolog plate: PM25), with 6 (inactive); and `On1ccccc1=S` [1-Hydroxypyridine-2-thione (pyrithione)] (Biolog plate: PM21), with 2.25 (inactive).
